High-throughput results: PubChem, National Center for Advancing Translational Sciences (NCATS)
In the library only some 0.32% were active in any assay of this set; here they are far more common.
TRPV1 PAM – HTS Assay for Compounds that Act as Potentiators of the Vanilloid Receptor 1; Transient receptor potential cation channel subfamily V member 1 (Homo sapiens), Q8NER1; TRPV1-expressing cells, Fluo-8 calcium influx, capsaicin EC20 potentiation; potentiation, % at 8.33 µM; 320,000 tested, 0.02% active; AID 540277, 2011; in the data active means potentiation above about 80%; inconclusive means between about 30% and that limit
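Fluo-8 calcium influx in TRPV1-expressing cells, kinetic read (ex 480/em 520 nm). Compound added and read 3 min for agonist activity, followed by capsaicin at EC20 final and 2 min further read for enhancement.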
Menin MLL FP FL – qHTS Assay for Inhibitors Targeting the Menin-MLL Interaction in MLL Related Leukemias: Competition With Fluorescein Labeled MLL-derived Peptide; Fluorescence polarization, fluorescein-MLL peptide displacement from menin; FP activity change, % at 61.4 µM; 290,000 tested, under 10 active; AID 1766, 2009; active means well fitted curve in the direction sought with a large enough effect in the polarisation, not every such curve was filed as active; inconclusive means small, poorly fitted or top-dose-only effect, or effect the other way, or a change in a side signal; inactive means no such curve, though single readings can be large or run the other way; the % refers to the polarisation
MLL CXXC-DNA inh – qHTS Fluorescence Polarization Assay for Inhibitors of MLL CXXC domain - DNA interaction | Histone-lysine N-methyltransferase 2A (Homo sapiens), Q03164 | MLL-CXXC / FITC-HOXA9 DNA fluorescence polarization | Potency, µM (top dose mostly 115 µM), actives largely listed as inhibitors | 290,000 tested, 0.037% active | AID 2662, 2010; active means well fitted inhibition curve with a large enough effect in the polarisation, with a control signal flat, not every such curve was filed as active; inconclusive means small, poorly fitted or top-dose-only effect, or effect the other way, or a change in a side signal; inactive means no such curve, though single readings can be large or run the other way; the % refers to the polarisation
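Purified MLL-CXXC (added from a 7 uM solution) was preincubated 5 min at ambient with pinned compounds in 50 mM Tris-HCl pH 7.5, 50 mM NaCl, 1 mM DTT, 0.05% BSA. Fluorescein-labeled HOX-A9 DNA (50 nM solution) followed, 30 min, then polarization read.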
Menin-MLL TR inh – qHTS Assay for Inhibitors Targeting the Menin-MLL Interaction in MLL Related Leukemias: Competition With Texas Red Labeled MLL-derived Mutant Peptide | Menin + Texas Red MLL mutant peptide, fluorescence polarization | Potency, µM (doses to about 61.6 µM), hits mostly inhibitors | 270,000 tested, 0.23% active | AID 1768, 2009; active means well fitted inhibition curve with a large enough effect in the polarisation, with a control signal flat, not every such curve was filed as active; inconclusive means small, poorly fitted or top-dose-only effect, or effect the other way, or a change in a side signal; inactive means no such curve, though single readings can be large or run the other way; the % refers to the polarisation
Target sequence (O00255 whole entry, looked up): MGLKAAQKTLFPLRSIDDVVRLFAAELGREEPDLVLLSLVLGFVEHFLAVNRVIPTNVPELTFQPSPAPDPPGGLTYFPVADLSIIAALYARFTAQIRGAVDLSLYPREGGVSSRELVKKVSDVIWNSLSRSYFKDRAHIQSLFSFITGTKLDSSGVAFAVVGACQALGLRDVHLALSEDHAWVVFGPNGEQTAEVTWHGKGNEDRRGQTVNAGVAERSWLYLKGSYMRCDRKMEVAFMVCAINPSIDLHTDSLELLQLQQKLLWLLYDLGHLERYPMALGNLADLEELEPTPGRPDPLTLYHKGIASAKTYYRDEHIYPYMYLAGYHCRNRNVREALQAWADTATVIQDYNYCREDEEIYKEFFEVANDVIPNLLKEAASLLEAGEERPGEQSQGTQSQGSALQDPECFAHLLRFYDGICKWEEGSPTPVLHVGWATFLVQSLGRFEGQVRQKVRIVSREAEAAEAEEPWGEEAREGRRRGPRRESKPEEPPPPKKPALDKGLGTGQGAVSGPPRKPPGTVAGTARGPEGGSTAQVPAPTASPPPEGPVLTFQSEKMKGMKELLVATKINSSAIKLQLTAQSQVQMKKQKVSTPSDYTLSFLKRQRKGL
TRPV1 ag – HTS Assay for Compounds that Act as Agonists of the Vanilloid Receptor 1; Transient receptor potential cation channel subfamily V member 1 (Homo sapiens), Q8NER1; TRPV1-expressing cells, Fluo-8 calcium influx, agonist mode; activation, % at 8.33 µM; 320,000 tested, 0.19% active; AID 540275, 2011; in the data active means activation above about 80%; inconclusive means between about 30% and that limit
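TRPV1-expressing cells were cultured overnight at 35.5C and loaded with Fluo-8 calcium dye for 40 to 90 min at room temperature. After a 10 s baseline, compound was added and calcium influx was read kinetically for 3 min (ex 480/em 520 nm).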
A number is an active result; 0 = inactive; ? = inconclusive; - = not tested or not shown; [ ] = remark or other dose.

SMILES	TRPV1 PAM	Menin MLL FP FL	MLL CXXC-DNA inh	Menin-MLL TR inh	TRPV1 ag
O=C(CSc1nnc2c3ccccc3c3ccccc3c2n1)Nc1ccccc1	0	0	0	12.6µM	0
OC1CCN(C(=S)Nc2ccc(Nc3ccccc3)cc2)CC1	0	0	0	0	0
CC(=O)Nc1ccc(Nc2nc(C)nc3c2oc2ccccc23)cc1	?	0	0	0	0
Cc1ccc(CSCC(=O)NCc2ccc(F)cc2)cc1	0	0	0	0	82
CC(=O)Nc1ccc(S(=O)(=O)N2CCc3nc(COc4ccccc4)c4c(c3C2)CO[C@@H](C)C4)cc1	-	0[11.7 µM]	-	0[11.7 µM]	-
O=C(CCc1c[nH]c2ccccc12)NCCc1ccc(Cl)cc1	0	0	0	0	80
Cc1cc2c(NC(=O)Nc3ccccc3)cccc2nn1	0	0	0	-	86.6
COc1ccccc1NC(=S)N(Cc1ccccc1)Cc1ccccn1	0	-	0	0	0
O=C1C2C3c4ccccc4C(c4ccccc43)C2C(=O)N1c1nc(-c2ccccc2)cs1 (configuration not stated)	0	0	0	11.2µM	0
Cc1ccccc1NC(=O)Nc1ccc(C(F)(F)F)cc1	0	0	0	?	?
CCCCNC(=O)CCc1c(C)nc2c(c(C)nn2-c2ccccc2)c1C	0	0	0	0	93.7
O=C(CCCOc1ccc(Cl)cc1)N1CCOCC1	-	0	0	0	-
CN1C(=CC=C2C=C(I)C(=O)C(I)=C2)C(C)(C)c2ccccc21	0	?	0	-	0
Cc1ccc(Nc2c(-c3ccccn3)nc3cc(C)ccn23)cc1	0	0	?	0	?
CCCCOc1ccc(-c2c(C#N)c(N)nc(SCC(N)=O)c2C#N)cc1	0	0	0	12.6µM	0
COC(=O)c1c(C)nc(C)c(C(=O)OC)c1-c1ccccc1[N+](=O)[O-]	-	0	-	0	-
COc1ccc(NC(=O)/C(C#N)=C/c2ccc(OCc3ccccc3F)cc2)cc1	0	0	0	18µM	0
C=CC1=C2C=C(C3CC3)N(CCCCO)C=C2C(=O)C(C)(OC(=O)c2ccco2)C1=O (configuration not stated)	-	0[11.7 µM]	-	0[11.7 µM]	-
O=C(NCc1cccnc1)c1ccc(-c2ccc(Cl)cc2)o1	0	0	0	0	85.5
C[C@H]1Cc2c(-c3ccccc3)nc3c(c2CO1)CN(C(=O)c1cc(I)ccc1F)CC3	-	0[11.7 µM]	-	0[11.7 µM]	-
CCC(=O)NC(c1ccco1)c1cc(Cl)c2cccnc2c1O (configuration not stated)	0	0	0	?	0
CC(=O)c1ccc(Nc2ncnc3c2oc2ccccc23)cc1	0	0	0	0	88
CCCN1C(=O)/C(=C/c2c(NCCCOCC)nc3c(C)cccn3c2=O)SC1=S	0	?	?	8.9µM	0
Cc1ccc(-n2nc(C)c3c(C)c(CCC(=O)NCc4ccco4)c(C)nc32)cc1	0	0	0	0	81.7
CCOC(=O)C(CS)NCCN[C@@H](CS)C(=O)OCC (some centres not stated)	-	0	0	0	-
SMILES	TRPV1 PAM	Menin MLL FP FL	MLL CXXC-DNA inh	Menin-MLL TR inh	TRPV1 ag
Cc1cc2c(NC(=O)Nc3ccc(C(C)(C)C)cc3)cccc2nn1	0	0	0	-	113.7
COc1ccc(C2=NN(C(=O)CCC(=O)O)C(c3ccccc3)C2)cc1 (configuration not stated)	0	0	0	0	0
CC(C)(C)c1csc(NNC(=O)c2ccc(Br)cc2)n1	0	0	0	0	80.4
C/C1=C\[C@@H](O)C(C(C)C)C(OC(=O)c2ccc(O)cc2)C/C(C)=C/CC1 (some centres not stated)	-	0	-	0	-
COc1ccc(C(=O)c2c(N)sc3c2CCN(C)C3)cc1	0	?	?	14µM	0
CCC1(c2ccccc2)NC(=O)NC1=O (configuration not stated)	-	0	-	0	-
CC(C)(C)c1ccc(OCCCC(=O)N2CCOCC2)cc1	0	0	0	0	85
O=C(N/N=C/c1ccncc1)c1ccccn1	0	0	0	100µM	0
COC(=O)c1cc(NC(=O)Cc2ccccc2[N+](=O)[O-])cc(C(=O)OC)c1	0	0	0	0	83.0
OC[C@@H]1O[C@H](OC2[C@@H](O)[C@@H](O)[C@@H](O)O[C@@H]2CO)[C@H](O)[C@@H](O)[C@@H]1OC1O[C@H](CO)[C@@H](O)[C@H](O)[C@@H]1O (some centres not stated)	-	0	-	0	-
CCN(CC)S(=O)(=O)c1cc(NC(=O)Cn2cnc3ccccc3c2=O)ccc1C	0	0	0	0	0
C[C@H](NC(=O)[C@@H](N)Cc1ccc(O)cc1)C(=O)NCC(=O)N[C@H]1CSSC[C@@H](C(=O)O)NC(=O)[C@H](CO)NC(=O)[C@H]([C@@H](C)O)NC(=O)[C@H](Cc2ccccc2)NC(=O)[C@H]([C@@H](C)O)NC(=O)[C@H](CCCCN)NC(=O)[C@H](Cc2c[nH]c3ccccc23)NC(=O)[C@H](Cc2ccccc2)NC(=O)[C@H](Cc2ccccc2)NC(=O)[C@H](CC(N)=O)NC(=O)[C@H](CCCCN)NC1=O	-	0	-	0	-
OC[C@H]1NC[C@@H](O)[C@@H](O)[C@@H]1O	-	0	-	0	-
O=C(N/N=C/C=C/c1ccccc1)c1ccccn1	0	0	0	-	96.6
O=C(CCCOc1ccc(Cl)cc1)N1CCCCCC1	0	0	0	?	?
COC(=O)c1cc(NC(=O)c2ccccc2)c(=O)oc1/C=C/Nc1ccc(Oc2ccccc2)cc1	0	?	?	10µM	0
Nc1c(C(=O)c2ccccc2)sc2nsc(SCCN3CCOCC3)c12	0	?	?	-	105.7
CN(c1ccccc1)S(=O)(=O)c1cccc(NC(=O)Cn2cnc3ccccc3c2=O)c1	82	0	0	?	0
CN1/C(=C\C=C2/C(=O)Oc3ccccc3C2=O)C(C)(C)c2ccccc21	0	-	?	?	106.7
COc1cccc(/C=C2\Sc3ccc(C(=O)NCc4cccnc4)cc3N(C)C2=O)c1	0	0	0	0	?
Oc1ccccc1N=Cc1c(O)ccc2ccccc12	0	?	?	?	97
O=C(Cc1ccccc1[N+](=O)[O-])Nc1ccc2c(c1)OCCO2	0	0	0	0	0
